Source: PubChem BioAssay AID1159580 (chemical genetic matrix, 2015)
Several values for one entry are separate records, joined by “and”; a condition that tells them apart may be missing. Equal values may be shown once. Screen size: about 5,500 compounds; about 2,000 (36%) were called active. Another 18% or so got no clear call; they are omitted. Rule as the data show it: active = normalized growth mostly below about 0.91 (no sharp cut-off); inconclusive = no clear call, values can overlap the other calls; inactive = mostly above about 0.92. The list shows a part of the results. *1 amine or outer side, *2 acyl side, *3 side chain or, on linkers, in order; H or OH if unused. Where a SMILES comes first, the peptide text is derived from it. Bridges are numbered along the chain shown (N, C = ends). [ ]: non-standard residue; d: D form. The star is where a group is joined. ξ: configuration not given here. ΔAla(E,3-NHCONH2) = NC(=O)N/C=C(/N)C(=O)O; X2 = NC1=NCCC(C(N[*:1])C(=O)[*:2])N1; ξβ3hOrn = NCCCC(N)CC(=O)*; Dap = NC[CH](N)C(=O)O

Assay: chemical genetic growth profiling, strain panel (AID 1159580);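 also: tested at 20 µM; growth read once vehicle control cultures reached saturation at 30 °C; 1 = growth at the plate median or of vehicle wells; lower values mean less growth of the strain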
Settings: S. cerevisiae deletion strains, growth OD

Measured: normalized growth

NCCCC(N)CC(=O)NCC1NC(=O)C(CO)NC(=O)C(N)CNC(=O)C(C2CCN=C(N)N2)NC(=O)/C(=C\NC(N)=O)NC1=O (stereo not drawn) (H-[Dap]S[Dap](ξβ3hOrn)[ΔAla(E,3-NHCONH2)][X2]; lactam 1-C; configuration not given here)
inactive: locus YAL013W, strain DEP1, stronger effect = lower value 0.999 | locus YAL021C, strain ccr4, stronger effect = lower value 1.01 | locus YAL026C, strain drs2, stronger effect = lower value 0.994 | locus YAL030W, strain snc1, stronger effect = lower value 1.03 | locus YBL061C, strain skt5, stronger effect = lower value 1.02 | locus YBR009C, strain hhf1, stronger effect = lower value 0.975 | locus YBR021W, strain FUR4, stronger effect = lower value 0.997 | locus YBR023C, strain chs3, stronger effect = lower value 1.01 | locus YBR171W, strain sec66, stronger effect = lower value 1.02 | locus YBR229C, strain ROT2, stronger effect = lower value 1.01 | locus YBR231C, strain swc5, stronger effect = lower value 1.05 | locus YBR279W, strain paf1, stronger effect = lower value 1.01 | locus YCL011C, strain gbp2, stronger effect = lower value 0.984 | locus YCL016C, strain dcc1, stronger effect = lower value 0.989 | locus YCL029C, strain bik1, stronger effect = lower value 1.03 | locus YCL069W, strain vba3, stronger effect = lower value 1.01 | locus YCR088W, strain abp1, stronger effect = lower value 1.02 | locus YDL005C, strain med2, stronger effect = lower value 0.994 | locus YDL035C, strain GPR1, stronger effect = lower value 1.01 | locus YDL040C, strain nat1, stronger effect = lower value 1.01 | locus YDL074C, strain BRE1, stronger effect = lower value 1.02 | locus YDL101C, strain DUN1, stronger effect = lower value 1 | locus YDL185W, strain tfp1, stronger effect = lower value 1.03 | locus YDL192W, strain arf1, stronger effect = lower value 0.998 | locus YDR001C, strain nth1, stronger effect = lower value 0.999 | locus YDR069C, strain doa4, stronger effect = lower value 1.03 | locus YDR101C, strain arx1, stronger effect = lower value 1.02 | locus YDR137W, strain rgp1, stronger effect = lower value 0.991 | locus YDR159W, strain sac3, stronger effect = lower value 0.975 | locus YDR162C, strain NBP2, stronger effect = lower value 1.01 | locus YDR195W, strain ref2 1.05 | locus YDR297W, strain sur2, stronger effect = lower value 1.03 | locus YDR318W, strain mcm21, stronger effect = lower value 1.02 | locus YDR334W, strain swr1, stronger effect = lower value 1 | locus YDR335W, strain msn5, stronger effect = lower value 1.02 | locus YDR388W, stronger effect = lower value 1.01 | locus YDR392W, strain spt3, stronger effect = lower value 0.928 | locus YDR502C, strain sam2, stronger effect = lower value 1.01 | locus YEL003W, strain gim4, stronger effect = lower value 1.04 | locus YEL037C, strain rad23, stronger effect = lower value 1.02 | locus YEL061C, strain CIN8 (second series), stronger effect = lower value 1.02 | locus YEL061C, strain CIN8, stronger effect = lower value 0.997 | locus YER015W, strain faa2, stronger effect = lower value 1.01 | locus YER016W, strain bim1, stronger effect = lower value 0.993 | locus YER110C, stronger effect = lower value 1.02 | locus YER111C, strain swi4, stronger effect = lower value 0.999 | locus YER155C, strain BEM2 (second series), stronger effect = lower value 1 | locus YER155C, strain BEM2, stronger effect = lower value 1 | locus YER167W, strain BCK2, stronger effect = lower value 0.996 | locus YFR010W, strain ubp6, stronger effect = lower value 1.05 | locus YGL078C, strain dbp3, stronger effect = lower value 1.02 | locus YGL086W, strain mad1, stronger effect = lower value 0.997 | locus YGL167C, strain pmr1, stronger effect = lower value 1.02 | locus YGL173C, strain kem1, stronger effect = lower value 1.04 | locus YGL227W, strain vid30, stronger effect = lower value 1.01 | locus YGL240W, strain doc1, stronger effect = lower value 1.06 | locus YGL248W, strain PDE1, stronger effect = lower value 1.01 | locus YGL253W, strain hxk2, stronger effect = lower value 0.984 | locus YGR078C, strain PAC10, stronger effect = lower value 1.01 | locus YGR135W, strain pre9, stronger effect = lower value 1.04 | locus YGR229C, strain SMI1, stronger effect = lower value 1.02 | locus YGR252W, strain gcn5, stronger effect = lower value 0.993 | locus YHR013C, strain ard1, stronger effect = lower value 1.03 | locus YHR027C, strain rpn1, stronger effect = lower value 1.01 | locus YHR030C, strain SLT2, stronger effect = lower value 1 and 1.03 | locus YHR079C, strain IRE1 (second series), stronger effect = lower value 1.02 | locus YHR079C, strain IRE1, stronger effect = lower value 1.03 | locus YHR094C, strain hxt1, stronger effect = lower value 1.01 | locus YHR129C, strain ARP1, stronger effect = lower value 0.999 | locus YHR142W, strain chs7, stronger effect = lower value 1.01 | locus YHR200W, strain rpn10, stronger effect = lower value 1.02 | locus YIL066C, strain RNR3, stronger effect = lower value 1.01 | locus YIL073C, strain SPO22, stronger effect = lower value 1.08 | locus YIL125W, strain kgd1, stronger effect = lower value 1.01 | locus YIR030C, strain dcg1, stronger effect = lower value 1.01 | locus YJL092W, strain hpr5, stronger effect = lower value 1.03 | locus YJL095W, strain BCK1 (second series), stronger effect = lower value 1.03 | locus YJL095W, strain BCK1, stronger effect = lower value 1.01 and 1.04 | locus YJL115W, strain asf1, stronger effect = lower value 1.02 | locus YJL129C, strain trk1, stronger effect = lower value 1.01 | locus YJL134W, strain LCB3, stronger effect = lower value 1.01 | locus YJL154C, strain vps35, stronger effect = lower value 1.01 | locus YJL164C, strain tpk1, stronger effect = lower value 1 | locus YJL166W, strain qcr8, stronger effect = lower value 1.04 | locus YJL168C, strain set2, stronger effect = lower value 1.01 | locus YJL187C, strain SWE1 (second series), stronger effect = lower value 1.01 | locus YJR043C, strain POL32, stronger effect = lower value 1.01
